# Measured values as given in the supplement of paper PMC8728848.
# This excerpt belongs to a sample that is enriched for the strongest signals.
# B1: Clone730PsrP (Streptococcus pneumoniae) (protein)
# chain: MDHHHHHHHHHHASENLYFQGAMVVGSQTAAATEATAKKVEEDRKKPASDYVASVTNVNLQSYAKRRKRSVDSIEQLLASIKNAAVFSGNTIVNGAPAINASLNIAKSETKVYTGEGVDSVYRVPIYYKLKVTNDGSKLTFTYTVTYVNPKTNDLGNISSMRPGYSIYNSGTSTQTMLTLGSDLGKPSGVKNYITDKNGRQVLSYNTSTMTTQGSGYTWGNGAQMNGFFAKKGYGLTSSWTVPITGTDTSFTFTPYAARTDRIGINYFNGGGKVVESSTT
# Tests used:
# Assay in all cases: glycan array binding signal (z-score within array); higher = stronger binding
# Details in all cases: glycan notation: IUPAC condensed, linker removed
# Fuc(a1-2)Gal = target: Fuc(a1-2)Gal
# Summary of the method: (§1)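 The binding signal is a Z-score computed within each array. Data were drawn from 3228 arrays in the Consortium for Functional Glycomics database, restricted to those with a known protein sequence. Scores were averaged over arrays of the same protein sequence at different concentrations or buffers, and over linkers, and negative values can be taken as non-binding.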
# [1] = target: Fuc(a1-2)Gal(b1-3)GlcNAc(b1-3)[Fuc(a1-2)Gal(b1-3)GlcNAc(b1-6)]GalNAc
# Summary of the method: as §1
# [2] = target: Fuc(a1-2)Gal(b1-3)[Fuc(a1-4)]GlcNAc(b1-2)Man(a1-3)[Fuc(a1-2)Gal(b1-3)[Fuc(a1-4)]GlcNAc(b1-2)Man(a1-6)]Man(b1-4)GlcNAc(b1-4)[Fuc(a1-6)]GlcNAc(b1-4)[Fuc(a1-6)]GlcNAc
# Summary of the method: as §1
# [3] = target: Fuc(a1-2)Gal(b1-4)GlcNAc(b1-2)Man(a1-3)[Fuc(a1-2)Gal(b1-4)GlcNAc(b1-2)Man(a1-6)]Man(b1-4)GlcNAc(b1-4)GlcNAc
# Summary of the method: as §1
# [4] = target: Fuc(a1-2)Gal(b1-4)GlcNAc(b1-6)GalNAc
# Summary of the method: as §1
# Fuc(a1-2)Gal6S(b1-4)Glc = target: Fuc(a1-2)Gal6S(b1-4)Glc
# Summary of the method: as §1
# [5] = target: Fuc(a1-2)[Gal(a1-3)]Gal(b1-4)[Fuc(a1-3)]GlcNAc(b1-3)GalNAc
# Summary of the method: as §1
# [6] = target: Fuc(a1-2)[GalNAc(a1-3)]Gal(b1-4)GlcNAc(b1-2)Man(a1-3)[Fuc(a1-2)[GalNAc(a1-3)]Gal(b1-4)GlcNAc(b1-2)Man(a1-6)]Man(b1-4)GlcNAc(b1-4)[Fuc(a1-6)]GlcNAc
# Summary of the method: as §1
# [7] = target: Fuc(a1-2)[GalNAc(a1-3)]Gal(b1-4)[Fuc(a1-3)]GlcNAc(b1-3)GalNAc
# Summary of the method: as §1
# [8] = target: Fuc(a1-3)[GalNAc(b1-4)]GlcNAc
# Summary of the method: as §1
# [9] = target: Fuc(a1-3)[GalNAc(b1-4)]GlcNAc6S
# Summary of the method: as §1
# Gal(a1-2)Gal = target: Gal(a1-2)Gal
# Summary of the method: as §1
# [10] = target: Gal(a1-3)Gal(b1-4)GlcNAc(b1-6)GalNAc
# Summary of the method: as §1
# [11] = target: Gal(b1-3)GalNAc(b1-4)[Neu5Ac(a2-3)]Gal(b1-4)Glc
# Summary of the method: as §1
# [12] = target: Gal(b1-3)GlcNAc(b1-2)[Gal(b1-3)GlcNAc(b1-6)]Man(a1-6)[Gal(b1-3)GlcNAc(b1-2)Man(a1-3)]Man(b1-4)GlcNAc(b1-4)GlcNAc
# Summary of the method: as §1
# [13] = target: Gal(b1-3)GlcNAc(b1-3)Gal(b1-4)GlcNAc(b1-2)Man(a1-3)[Gal(b1-3)GlcNAc(b1-3)Gal(b1-4)GlcNAc(b1-2)Man(a1-6)]Man(b1-4)GlcNAc(b1-4)GlcNAc
# Summary of the method: as §1
# [14] = target: Gal(b1-3)GlcNAc(b1-3)Gal(b1-4)[Fuc(a1-3)]GlcNAc(b1-6)[Gal(b1-3)GlcNAc(b1-3)]Gal(b1-4)Glc
# Summary of the method: as §1
# [15] = target: Gal(b1-3)GlcNAc(b1-6)GalNAc
# Summary of the method: as §1
# [16] = target: Gal(b1-3)[Neu5Ac(a2-6)]GalNAc
# Summary of the method: as §1
# [17] = target: Gal(b1-4)GalNAc(a1-3)[Fuc(a1-2)]Gal(b1-4)GlcNAc
# Summary of the method: as §1
# [18] = target: Gal(b1-4)GlcNAc(b1-2)Man(a1-3)[Gal(b1-4)GlcNAc(b1-2)Man(a1-6)][GlcNAc(b1-4)]Man(b1-4)GlcNAc(b1-4)[Fuc(a1-6)]GlcNAc
# Summary of the method: as §1
# [19] = target: Gal(b1-4)GlcNAc(b1-2)[Gal(b1-4)GlcNAc(b1-4)]Man(a1-3)[Gal(b1-4)GlcNAc(b1-2)Man(a1-6)]Man(b1-4)GlcNAc(b1-4)GlcNAc
# Summary of the method: as §1
# Gal3S(b1-4)GlcNAc = target: Gal3S(b1-4)GlcNAc
# Summary of the method: as §1
# [20] = target: Gal3S(b1-4)[Fuc(a1-3)]GlcNAc
# Summary of the method: as §1
# Gal3S6S(b1-4)GlcNAc6S = target: Gal3S6S(b1-4)GlcNAc6S
# Summary of the method: as §1
# Gal4S6S(b1-4)GlcNAc = target: Gal4S6S(b1-4)GlcNAc
# Summary of the method: as §1
# GalNAc(b1-4)Gal(b1-4)Glc = target: GalNAc(b1-4)Gal(b1-4)Glc
# Summary of the method: as §1
# GalNAc(b1-4)GlcNAc = target: GalNAc(b1-4)GlcNAc
# Summary of the method: as §1
# [21] = target: Glc(a1-4)Glc(a1-4)Glc(a1-4)Glc
# Summary of the method: as §1
# Glc(a1-6)Glc(a1-6)Glc = target: Glc(a1-6)Glc(a1-6)Glc
# Summary of the method: as §1
# [22] = target: Glc(a1-6)Glc(a1-6)Glc(a1-6)Glc
# Summary of the method: as §1
# [23] = target: GlcNAc(b1-3)Gal(b1-4)GlcNAc(b1-3)Gal(b1-4)GlcNAc
# Summary of the method: as §1
# [24] = target: GlcNAc(b1-3)Gal(b1-4)GlcNAc(b1-3)Gal(b1-4)GlcNAc(b1-3)Gal(b1-4)GlcNAc(b1-2)Man(a1-3)[GlcNAc(b1-3)Gal(b1-4)GlcNAc(b1-3)Gal(b1-4)GlcNAc(b1-3)Gal(b1-4)GlcNAc(b1-2)Man(a1-6)]Man(b1-4)GlcNAc(b1-4)GlcNAc
# Summary of the method: as §1
# [25] = target: GlcNAc(b1-3)[GlcNAc(b1-4)][GlcNAc(b1-6)]GlcNAc
# Summary of the method: as §1
# Man(a1-3)[Man(a1-6)]Man = target: Man(a1-3)[Man(a1-6)]Man
# Summary of the method: as §1
# [26] = target: Man(a1-3)[Man(a1-6)]Man(a1-6)[Man(a1-3)]Man
# Summary of the method: as §1
# [27] = target: Man(a1-3)[Man(a1-6)]Man(b1-4)GlcNAc(b1-4)[Fuc(a1-6)]GlcNAc
# Summary of the method: as §1
# Man(a1-6)Man = target: Man(a1-6)Man
# Summary of the method: as §1
# [28] = target: Neu5Ac(a2-3)Gal(b1-3)GlcNAc(b1-2)Man(a1-3)[Neu5Ac(a2-3)Gal(b1-3)GlcNAc(b1-2)Man(a1-6)]Man(b1-4)GlcNAc(b1-4)GlcNAc
# Summary of the method: as §1
# [29] = target: Neu5Ac(a2-3)Gal(b1-4)GlcNAc(b1-2)Man
# Summary of the method: as §1
# [30] = target: Neu5Ac(a2-3)Gal(b1-4)GlcNAc(b1-2)Man(a1-3)[GlcNAc(b1-4)][Neu5Ac(a2-3)Gal(b1-4)GlcNAc(b1-2)Man(a1-6)]Man(b1-4)GlcNAc(b1-4)GlcNAc
# Summary of the method: as §1
# [31] = target: Neu5Ac(a2-3)Gal(b1-4)GlcNAc(b1-2)Man(a1-3)[Neu5Ac(a2-3)Gal(b1-4)GlcNAc(b1-2)Man(a1-6)]Man(b1-4)GlcNAc(b1-4)[Fuc(a1-6)]GlcNAc
# Summary of the method: as §1
# [32] = target: Neu5Ac(a2-3)Gal(b1-4)GlcNAc(b1-3)Gal
# Summary of the method: as §1
# [33] = target: Neu5Ac(a2-3)Gal(b1-4)GlcNAc(b1-3)Gal(b1-4)GlcNAc(b1-3)Gal(b1-4)GlcNAc(b1-2)Man(a1-3)[Neu5Ac(a2-3)Gal(b1-4)GlcNAc(b1-3)Gal(b1-4)GlcNAc(b1-3)Gal(b1-4)GlcNAc(b1-2)Man(a1-6)]GalNAc
# Summary of the method: as §1
# [34] = target: Neu5Ac(a2-3)Gal(b1-4)[Fuc(a1-3)]GlcNAc6S
# Summary of the method: as §1
# [35] = target: Neu5Ac(a2-3)[GalNAc(b1-4)]Gal(b1-4)Glc
# Summary of the method: as §1
# [36] = target: Neu5Ac(a2-6)Gal(b1-4)GlcNAc(b1-2)Man(a1-6)[GlcNAc(b1-2)Man(a1-3)]Man(b1-4)GlcNAc(b1-4)GlcNAc
# Summary of the method: as §1
# [37] = target: Neu5Ac(a2-6)Gal(b1-4)GlcNAc(b1-3)Gal(b1-4)GlcNAc(b1-3)Gal(b1-4)GlcNAc(b1-2)Man(a1-3)[Neu5Ac(a2-6)Gal(b1-4)GlcNAc(b1-3)Gal(b1-4)GlcNAc(b1-3)Gal(b1-4)GlcNAc(b1-2)Man(a1-6)]GalNAc
# Summary of the method: as §1
# [38] = target: Neu5Ac(a2-6)Gal(b1-4)GlcNAc(b1-3)Gal(b1-4)GlcNAc(b1-6)[Gal(b1-3)]GalNAc
# Summary of the method: as §1
# [39] = target: Neu5Ac(a2-6)Gal(b1-4)GlcNAc(b1-3)[Neu5Ac(a2-6)Gal(b1-4)GlcNAc(b1-6)]GalNAc
# Summary of the method: as §1
# [40] = target: Neu5Gc(a2-8)Neu5Gc(a2-3)Gal(b1-4)GlcNAc(b1-3)Gal(b1-4)GlcNAc
# Summary of the method: as §1
# [41] = target: Neu5Gc(a2-8)Neu5Gc(a2-6)Gal(b1-4)GlcNAc
# Summary of the method: as §1
binder,measurement,setting,value
B1,glycan array binding signal (z-score),Fuc(a1-2)Gal,0.412
same,glycan array binding signal (z-score),[1],1.96
same,glycan array binding signal (z-score),[2],-0.364
same,glycan array binding signal (z-score),[3],-0.472
same,glycan array binding signal (z-score),[4],1.79
same,glycan array binding signal (z-score),Fuc(a1-2)Gal6S(b1-4)Glc,-0.11
same,glycan array binding signal (z-score),[5],-0.513
same,glycan array binding signal (z-score),[6],2.17
same,glycan array binding signal (z-score),[7],0.059
same,glycan array binding signal (z-score),[8],0.389
same,glycan array binding signal (z-score),[9],0.499
same,glycan array binding signal (z-score),Gal(a1-2)Gal,-0.461
same,glycan array binding signal (z-score),[10],-0.459
same,glycan array binding signal (z-score),[11],2.82
same,glycan array binding signal (z-score),[12],19.3
same,glycan array binding signal (z-score),[13],-0.281
same,glycan array binding signal (z-score),[14],-0.518
same,glycan array binding signal (z-score),[15],-0.605
same,glycan array binding signal (z-score),[16],-0.508
same,glycan array binding signal (z-score),[17],-0.441
same,glycan array binding signal (z-score),[18],-0.249
same,glycan array binding signal (z-score),[19],-0.616
same,glycan array binding signal (z-score),Gal3S(b1-4)GlcNAc,0.189
same,glycan array binding signal (z-score),[20],0.82
same,glycan array binding signal (z-score),Gal3S6S(b1-4)GlcNAc6S,-0.38
same,glycan array binding signal (z-score),Gal4S6S(b1-4)GlcNAc,-0.324
same,glycan array binding signal (z-score),GalNAc(b1-4)Gal(b1-4)Glc,1.39
same,glycan array binding signal (z-score),GalNAc(b1-4)GlcNAc,0.829
same,glycan array binding signal (z-score),[21],2.03
same,glycan array binding signal (z-score),Glc(a1-6)Glc(a1-6)Glc,-0.273
same,glycan array binding signal (z-score),[22],2.73
same,glycan array binding signal (z-score),[23],-0.488
same,glycan array binding signal (z-score),[24],-0.481
same,glycan array binding signal (z-score),[25],-0.013
same,glycan array binding signal (z-score),Man(a1-3)[Man(a1-6)]Man,0.888
same,glycan array binding signal (z-score),[26],2.14
same,glycan array binding signal (z-score),[27],-0.591
same,glycan array binding signal (z-score),Man(a1-6)Man,3.24
same,glycan array binding signal (z-score),[28],0.657
same,glycan array binding signal (z-score),[29],1.83
same,glycan array binding signal (z-score),[30],-0.507
same,glycan array binding signal (z-score),[31],-0.658
same,glycan array binding signal (z-score),[32],-0.586
same,glycan array binding signal (z-score),[33],1.38
same,glycan array binding signal (z-score),[34],1.98
same,glycan array binding signal (z-score),[35],-0.647
same,glycan array binding signal (z-score),[36],-0.372
same,glycan array binding signal (z-score),[37],0.355
same,glycan array binding signal (z-score),[38],-0.382
same,glycan array binding signal (z-score),[39],-0.567
same,glycan array binding signal (z-score),[40],-0.565
same,glycan array binding signal (z-score),[41],-0.41
